High-throughput results from PubChem.
IL-1B inflam inh – qHTS for Inhibitors of Inflammasome Signaling: IL-1-beta AlphaLISA Primary Screen; THP-1 LPS/ATP IL-1B secretion, AlphaLISA, 16 h; hits give low values; activity change, % at 57.5 µM; 4.7% of 360,000 active; in the data active = activity change below about -50%; inconclusive = mostly about -30% to -49%
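THP-1 cells pretreated 1 hr with compounds (up to 57.5 uM final), then stimulated with LPS (250 ng/mL final) plus ATP (1.25 mM final); secreted IL-1B measured by AlphaLISA after 16 hr, decreased signal indicating inhibition.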
HepG2 viability – qHTS for Inhibitors of TGF-b: Cytotox Counterscreen; HepG2 CAGA-GFP viability, ATP luminescence, 18 h; Potency, µM (highest dose often 46.1 µM), most hits filed as cytotoxic; 0.76% of 410,000 active
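HepG2 CAGA-GFP cells (1000/well, DMEM with 1% FBS) received compound, then TGF-beta at 500 pg/mL final, and were incubated 18 hours at 37 degrees C. Viability was read by CellTiter-Glo luminescence. Media-only wells were set as complete cell-killing and DMSO as no toxicity.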
TGFb SMAD3 inh – qHTS for Inhibitors of TGF-b. HepG2 CAGA-GFP TGF-b/SMAD3 reporter, GFP fluorescence, 18 h; TGF-beta stimulated, 500 pg/mL final. Potency, µM (series often up to 46.1 µM), most hits filed as inhibitors. 1.2% of 410,000 active; note: nearly all actives have a fitted effect of over 65% in size
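Inhibition of TGF-beta-driven CAGA-GFP reporter expression in HEPG2 cells is measured by cellular GFP fluorescence after 18 h stimulation with 500 pg/mL recombinant TGF-beta in 1% FBS medium at 37 degrees C.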
DT40 TDP1 CPT – qHTS for Inhibitors of human tyrosyl-DNA phosphodiesterase 1 (TDP1): qHTS in cells in presence of CPT; 12% of 420,000 active; Potency, µM (top dose mostly 46.2 µM), actives largely listed as inhibitors; chicken DT40 Tdp1-/-;hTDP1 cells + 20 nM CPT, ATP luminescence, 48 h; AID 686979, 2013; note: nearly all actives have a fitted effect of over 55% in size
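Cell growth measured by CellTiter-Glo luminescence after a minimum 48 h, 37 C compound exposure with 20 nM CPT in Tdp1-knockout DT40 cells stably expressing hTDP1, seeded 400/well; qHTS titration format.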
TDP1 cell noCPT – qHTS for Inhibitors of human tyrosyl-DNA phosphodiesterase 1 (TDP1): qHTS in cells in absence of CPT; AID 686978, 2013; Potency, µM (series often up to 46.2 µM), usual class: inhibitors; 15% of 420,000 active; DT40 Tdp1-/- hTDP1 cells, no CPT, ATP luminescence, 48 h; note: nearly all actives have a fitted effect of over 55% in size
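Stably hTDP1-transfected Tdp1-null chicken DT40 cells were treated with library compounds minus camptothecin and grown for at least 48 hr at 37 °C, after which cellular ATP was quantified by luminescence.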
TDP1 block – qHTS Assay for Inhibitors of Tyrosyl-DNA Phosphodiesterase (TDP1); recombinant TDP1, AlphaScreen DNA substrate cleavage; Potency, µM (series often up to 130 µM), most hits filed as inhibitors; 0.28% of 350,000 active; note: nearly all actives have a fitted effect of over 40% in size
Target sequence (Q9NUW8 whole entry, looked up): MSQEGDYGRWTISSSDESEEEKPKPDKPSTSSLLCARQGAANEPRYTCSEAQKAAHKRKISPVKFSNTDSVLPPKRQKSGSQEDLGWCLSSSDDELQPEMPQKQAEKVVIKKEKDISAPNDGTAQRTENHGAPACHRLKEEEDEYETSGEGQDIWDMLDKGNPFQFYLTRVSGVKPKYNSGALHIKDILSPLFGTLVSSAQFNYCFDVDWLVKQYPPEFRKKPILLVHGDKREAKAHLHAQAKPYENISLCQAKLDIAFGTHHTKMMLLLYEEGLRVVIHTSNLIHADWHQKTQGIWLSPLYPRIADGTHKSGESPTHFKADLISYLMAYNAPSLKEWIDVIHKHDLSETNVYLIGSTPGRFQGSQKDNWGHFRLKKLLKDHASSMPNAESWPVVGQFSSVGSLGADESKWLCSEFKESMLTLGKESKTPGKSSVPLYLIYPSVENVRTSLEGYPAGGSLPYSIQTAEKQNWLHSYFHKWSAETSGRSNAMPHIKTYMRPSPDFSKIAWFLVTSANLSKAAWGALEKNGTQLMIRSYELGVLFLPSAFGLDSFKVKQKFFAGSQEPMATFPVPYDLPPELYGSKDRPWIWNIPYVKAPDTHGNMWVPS
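Enzyme-compound mixtures sat 15 min at room temperature, followed by a 5 min reaction with 15 nM final substrate and 10 min with AlphaScreen beads. Recombinant human Tdp1 was used at 1 nM final.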
Numbers stand for hits; n = inactive; u = inconclusive; x = not tested or not shown; ! = not active in a repeat; [ ] = dose if it differs, or a comment. Only some compounds are listed: those with a hit (about 19% of all), similar ones and a draw of the others. Unless noted, calls come from the whole dose curve; as a rule, active = well fitted curve in the direction sought with a large enough effect; inconclusive = small, poorly fitted or top-dose-only effect, or another doubt; inactive = no such curve, though single readings can be large; an effect the other way counts as inactive or inconclusive.

SMILES	IL-1B inflam inh	HepG2 viability	TGFb SMAD3 inh	DT40 TDP1 CPT	TDP1 cell noCPT	TDP1 block
CCCNC(=O)c1c(N)n(-c2cccc(OC)c2)c2nc3ccccc3nc12	-70.9	n	u	u	u	n
COc1cccc(CCNc2ncnc3sc(C(=O)N4CCOCC4)c(C)c23)c1	x	x	x	n	n	x
COc1cc(O)ccc1/C=N/NC(=O)c1ccc([N+](=O)[O-])cc1	n	n	n	n	u	n
Cc1ccc(NC(=O)CSc2nc3ccc(NC(=O)c4cccs4)cc3s2)cc1	x	n	n	n	u	n
COc1ccc(-c2nc(-n3c(C)c(C(C)=O)c(C(C)=O)c3C)sc2C)cc1	n	n	n	21µM	23µM	n
COc1cc2c(cc1OC)n(CC(=O)c1cccc(Cl)c1)c(=O)n1nc(CCn3nc(C)cc3C)nc21	x	n	n	u	u	n
Cc1nc(NCc2ccco2)c2c3c(sc2n1)CCC3	-80	n	u	13µM	13µM	n
CCOC(=O)C1CCN(CC(=O)Nc2c(C(=O)OC)[nH]c3ccc(Cl)cc23)CC1	n	n	n	23.1µM	10.3µM	n
Cn1c(=N)n(CC(=O)c2ccc(Br)cc2)c2ccccc21	x	n	n	21µM	18µM	x
CCOC(=O)c1c(N)n(-c2ccc(C)c(C)c2)c2nc3ccccc3nc12	x	n	n	x	x	n
CN1CCC(NC(=O)c2cc(-c3cccc(Br)c3)nc3ccccc23)CC1	-79	n	n	u	u	n
COc1cccc(N2C(=O)C(CC(=O)Nc3ccc(F)cc3)N(C3CCCCC3)C2=O)c1 (centres undefined)	n	n	u	n	n	n
CC1CCN(C2CCN(C(=O)c3ccccc3F)CC2)CC1	n	11µM	n	n	n	n
CCc1nc2c(OCc3ccc(F)c(F)c3)cccn2c1N(C)C(=O)C(C)C	n	n	n	n	u	x
CCOc1ccc(CCN2CN(C3CCCCC3)CNC2=S)cc1OCC	n	n	n	u	18µM	x
COc1ccc(CCC2CCNCC2)cc1	n	n	n	u	18µM	x
COc1ccccc1C(CNC(=O)CNC(=O)c1ccc(Cl)c(Cl)c1)N1CCCC1 (centres undefined)	n	n	u	n	16µM	n
O=C1C(O)=C(O)C(=O)c2ccccc21	n	n	n	u	u	x
C/C=C(/C)C(=O)OC1c2c(ccc3ccc(=O)oc23)OC(C)(C)C1OC(=O)/C(C)=C\C (centres undefined)	n	n	11.2µM	u	u	n
CN(C)c1ccc(/C=C/c2ccnc3c(Cl)cccc23)cc1	x	n	n	11µM	7.9µM	x
CCC(C)[C@H](NC(=O)[C@@H]1Cc2c([nH]c3ccccc23)C2c3ccccc3C(=O)N21)C(=O)NCC1CCCO1 (some centres undefined)	n	n	u	u	16µM	x
CCOC(=O)c1ccc(-n2c(CN(CC)CC)nc3ccc([N+](=O)[O-])cc3c2=O)cc1	n	n	u	18µM	u	n
COc1ccccc1C(=O)C1CCCN(C(=O)CCC(=O)c2ccccc2)C1 (centres undefined)	n	n	n	10.3µM	29.1µM	n
O=C(NC(NC(=S)Nc1ccc(Cl)cc1)C(Cl)(Cl)Cl)c1ccco1 (centres undefined)	-102	n	u	u	u	n
COC(=O)c1ccc(Oc2nc3c(c(=O)n(C)c(=O)n3C)n2C(C)C)cc1	x	n	n	u	n	n
SMILES	IL-1B inflam inh	HepG2 viability	TGFb SMAD3 inh	DT40 TDP1 CPT	TDP1 cell noCPT	TDP1 block
COc1ccccc1NS(=O)(=O)c1ccc2oc(SCc3ccc(C#N)cc3)nc2c1	n	n	u	12µM	18µM	n
CC(C)(C)OC(=O)N(CCc1ccccc1)Cc1ccc(OCc2cccc(NC(=O)C3CCCC3)c2)cc1	n	n	n	5.17µM	6.51µM	x
N[C@H](CSC(c1ccccc1)(c1ccccc1)c1ccccc1)C(=O)O	x	x	x	x	x	n
Cc1ccc(-c2ccc(CN3C(C)C(=O)N(Cc4cn(Cc5ccco5)nn4)CCS3(=O)=O)cc2)c(C)c1 (centres undefined)	-60.8	n	u	u	u	x
CCOC(=O)c1sc2ccccc2c1S(=O)(=O)Nc1cccc(C(F)(F)F)c1	x	n	u	u	u	n
COc1ccc(N2CCN(Cc3cc(=O)c(OCC(=O)Nc4ccccc4)co3)CC2)cc1	n	n	n	u	u	n
Cc1cc(C)cc(-n2c(SCC(=O)Nc3nnc(C)s3)nc3c([nH]c4ccccc43)c2=O)c1	x	n	n	u	u	n
CC1(C)Cc2nc3sc4c(SCC(=O)O)ncnc4c3cc2CO1	n	n	n	n	u	n
Cc1ccc(NC(=O)CN2CCc3cc4c(cc3C2C)OCCCO4)cc1 (centres undefined)	u	n	n	u	u	n
N#CCc1ccc(OCCCN2CCC(C(O)(c3ccccc3)c3ccccc3)CC2)cc1	u	x	x	23.1µM	20.6µM	x
O=C(Nc1ccncc1)C1CCN(S(=O)(=O)c2cccs2)CC1	n	n	n	n	u	n
O=C(OCc1ccccc1)N1CCC2CC1c1cc(-c3ccc4c(c3)OCO4)ccc12 (centres undefined)	n	n	n	15µM	u	x
Nc1nc2ccccc2n1C(=O)c1ccc(F)cc1	n	n	n	u	18.4µM	n
CC1c2cc3c(cc2CCN1CC(=O)Nc1ccccc1)OCCCO3 (centres undefined)	n	n	n	15µM	23µM	x
Cn1c(SCC(=O)c2ccc3c(c2)OCO3)nnc1C1COc2ccccc2O1 (centres undefined)	n	n	n	21µM	16µM	n
Clc1ccc(C[n+]2cc(-c3ccccc3)n3c2CCCCC3)c(Cl)c1	-91	n	u	0.46µM	0.26µM	n
O=C(COC(=O)c1nc(Cl)ccc1Cl)NCc1cccs1	n	n	n	n	n	n
COc1ccc(CCNc2nc(-c3sc(N)nc3C)cs2)cc1OC	n	n	n	u	16µM	n
CCc1nc2cc(C(=O)N(C)CC3COCCO3)cc(NC(=O)c3ccccc3OC)c2n1C (centres undefined)	x	x	x	n	n	x
Cc1ccc(NC(=O)CSCC(=O)NC2(C)CCS(=O)(=O)C2)cc1 (centres undefined)	n	n	n	n	n	n
CCCn1c(CCC(=O)Nc2ccccc2Cc2ccccc2)nc2cc(S(=O)(=O)N3CCOCC3)ccc21	n	n	u	16µM	23µM	n
CCOC(=O)C1C(C(=O)OC)=C(c2ccc(F)cc2)c2ccc(OC)cc2N1S(=O)(=O)C(F)(F)F (centres undefined)	x	x	x	x	x	n
CCCCCCCN1C(Nc2ccccc2)=NC[C@@H]1CC(C)C	-78	n	u	12µM	16µM	x
